Here are results for nine compounds from PubChem BioAssay (NCI).

Test systems include SK-MEL-2 melanoma; SN12C renal; UO-31 renal; TK-10 renal; ACHN renal; CAKI-1 renal; A498 renal; CCRF-CEM leukemia; MOLT-4 leukemia; SR leukemia; RPMI-8226 leukemia; OVCAR-8 ovarian; OVCAR-5 ovarian; OVCAR-4 ovarian; OVCAR-3 ovarian; HS 578T breast; NCI/ADR-RES ovarian; SK-OV-3 ovarian; IGROV1 ovarian; EKVX NSCLC.
What all share (assay): NCI-60 one-dose screen, 48 h (100 = growth as untreated, 0 = no growth, -100 = all killed)
Common to all, as to conditions: 10 µM unless noted

The panel holds about 83,000 compounds, 20% with a hit somewhere; the sample as a whole holds those more often.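 Plates (96-well) were seeded with cells, treated with compound at one concentration, and incubated for 48 hours before percent growth was determined.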 A number with no mark means an inactive call. Active and inactive are the calls of the source. How the source made its calls: active means growth percent below 10; inactive means the rest.

Consider `COc1cc2oc(-c3cccc(C(=O)Nc4ccc(C)cc4)c3)cc(=O)c2c(OC)c1OC`, for which the growth with SK-MEL-2 melanoma is 42.3%; in the test with SN12C renal, 31.6%; in the test on UO-31 renal it was 44.3%; in the test on TK-10 renal, 53.3%; with ACHN renal, 34.2%; with CAKI-1 renal it was 2.16% (active). In addition, the growth was 6.03% (active) in the test with A498 renal; 34.7% with CCRF-CEM leukemia; 54.7% with MOLT-4 leukemia; 12.7% in the test on SR leukemia; -7.08% (active) in the test on RPMI-8226 leukemia; 33.3% with OVCAR-8 ovarian. Besides, the growth in the test with OVCAR-5 ovarian was 48.2%; with OVCAR-4 ovarian, 59.8%; with OVCAR-3 ovarian it was 42.3%; in the test on HS 578T breast, 64.3%; in the test with NCI/ADR-RES ovarian it was 37.5%.

Turning to `CCCCNC(=O)NS(=O)(=O)c1ccc(N2N=C(c3ccc(C)cc3C)CC2c2ccc(N(C)C)cc2)cc1` (stereo not given), the growth was 78% with SK-MEL-2 melanoma; 59.4% in the test with SN12C renal; 51.4% in the test on UO-31 renal; 83% in the test on TK-10 renal; 48.6% with ACHN renal; 63% in the test with CAKI-1 renal. For the same compound, the growth with A498 renal was 62.6%; with CCRF-CEM leukemia it was 43.3%; in the test on MOLT-4 leukemia, 48.4%; in the test on RPMI-8226 leukemia, 34.2%; with OVCAR-8 ovarian, 57.7%; with OVCAR-5 ovarian, 84.6%. The growth was 64% with OVCAR-4 ovarian; 97.7% in the test with SK-OV-3 ovarian; 51.2% in the test with OVCAR-3 ovarian; 88.1% in the test on HS 578T breast; 46.8% in the test on NCI/ADR-RES ovarian.

On to `COc1ccc(NC(=O)c2cccc(-c3cc(=O)c4c(O)c(OC)c(OC)cc4o3)c2)cc1`, for which the growth in the test with SK-MEL-2 melanoma was 83.4%; in the test on SN12C renal, 84.3%; in the test on UO-31 renal, 93.4%; in the test on TK-10 renal it was 105%; in the test with ACHN renal, 83.6%; with CAKI-1 renal, 93.6%. Moreover, the growth in the test on A498 renal is 83.8%; in the test on CCRF-CEM leukemia it was 84%; with MOLT-4 leukemia, 103%; in the test with SR leukemia it was 80.8%; in the test on RPMI-8226 leukemia it was 92.5%; in the test on OVCAR-8 ovarian it was 80.6%. Further, the growth in the test with OVCAR-5 ovarian is 97.5%; in the test on OVCAR-4 ovarian, 97.5%; with IGROV1 ovarian it was 95.1%; with OVCAR-3 ovarian, 50.6%; in the test with HS 578T breast, 56.1%; with NCI/ADR-RES ovarian it was 85.3%.

For the compound `Cc1c(C(=O)O[C@H]2[C@@H]3[C@H](C)CC[C@H]3[C@]3(C)O[C@@]2(C2CCCCC2)C[C@H]3OC(=O)CO)ccc2ccccc12`, the growth is 40.3% in the test with SK-MEL-2 melanoma; -1.88% (active) in the test with SN12C renal; -11.7% (active) with UO-31 renal; 59.8% in the test on TK-10 renal; 0.73% (active) with CAKI-1 renal; -76.6% (active) with A498 renal. Besides, the growth is -4.66% (active) in the test with CCRF-CEM leukemia; -40.7% (active) with RPMI-8226 leukemia; 28.6% in the test on OVCAR-8 ovarian; 61.1% with OVCAR-5 ovarian; 39.4% in the test on OVCAR-4 ovarian; 62.6% in the test on SK-OV-3 ovarian. For the same compound, the growth with IGROV1 ovarian was 63.3%; in the test on OVCAR-3 ovarian, 29.3%; with HS 578T breast, -29.6% (active); in the test with NCI/ADR-RES ovarian, 8.05% (active).

As to `COc1ccc(/C=C2\C=C(c3ccccc3)N(CCc3ccccc3)C2=O)cc1OC`, the growth is 56.1% with EKVX NSCLC; 53% in the test on SN12C renal; -47.5% (active) in the test with UO-31 renal; -3.91% (active) in the test on TK-10 renal; -32.5% (active) in the test on ACHN renal; 62% in the test on CAKI-1 renal. Also, the growth in the test with A498 renal is -75.4% (active); with CCRF-CEM leukemia it was 57.6%; in the test with MOLT-4 leukemia it was 34%; in the test with SR leukemia, -1.98% (active); in the test on RPMI-8226 leukemia, 70.6%; in the test with OVCAR-8 ovarian, 25.9%. Besides, the growth is 67.2% with OVCAR-5 ovarian; -5.49% (active) with OVCAR-4 ovarian; -30.3% (active) in the test on SK-OV-3 ovarian; 49% with IGROV1 ovarian; 28% in the test on OVCAR-3 ovarian; 13.1% in the test with HS 578T breast. Further, in the test with NCI/ADR-RES ovarian, the growth is 31.6%.

With `CN(C)c1ccc(/C=C2\C=C(c3ccccc3)N(CCc3ccccc3)C2=O)cc1`, the growth was 46.9% in the test with EKVX NSCLC; 89.8% with SN12C renal; 61% in the test on UO-31 renal; 88.7% with TK-10 renal; 57.6% with ACHN renal; 76.9% in the test on CAKI-1 renal. Moreover, the growth in the test with A498 renal is 72.8%; with CCRF-CEM leukemia it was 102%; in the test on MOLT-4 leukemia it was 86.5%; in the test on SR leukemia it was 23.5%; with RPMI-8226 leukemia, 93%; in the test on OVCAR-8 ovarian, 11.7%. Further, the growth is 98.7% with OVCAR-5 ovarian; -11.6% (active) with OVCAR-4 ovarian; 60.9% with SK-OV-3 ovarian; 70.2% in the test on IGROV1 ovarian; 19.1% in the test with HS 578T breast; 48.6% in the test with NCI/ADR-RES ovarian.

In the case of `Fc1ccc(Nc2nc(Nc3ccc(-c4nc5ccccc5[nH]4)cc3)c3cn[nH]c3n2)cc1`, the growth in the test on SK-MEL-2 melanoma is 92.8%; in the test with UO-31 renal it was 79.8%; with TK-10 renal, 99.5%; in the test on ACHN renal it was 78.9%; in the test with CAKI-1 renal, 89.7%; in the test on A498 renal, 101%. In addition, the growth in the test on CCRF-CEM leukemia is 31.9%; in the test with MOLT-4 leukemia, 21.6%; in the test on SR leukemia, -21.1% (active); in the test with RPMI-8226 leukemia, 1.66% (active); in the test on OVCAR-8 ovarian, 56.8%; with OVCAR-5 ovarian it was 106%. The growth in the test with OVCAR-4 ovarian was 81.8%; in the test with SK-OV-3 ovarian, 90.3%; in the test with IGROV1 ovarian it was 81.6%; in the test with OVCAR-3 ovarian it was 20.3%; in the test on HS 578T breast, 93.5%; with NCI/ADR-RES ovarian, 67.5%.

As for `C[C@@H]1C(=O)N(C[C@H](Cc2ccccc2)N(Cc2ccccc2)Cc2ccccc2)[C@]1(Cc1ccccc1)C(=O)OC(C)(C)C`, the growth was 53.2% in the test on EKVX NSCLC; 56.8% with SN12C renal; 41.2% in the test on UO-31 renal; 50.5% with TK-10 renal; 63.9% in the test on ACHN renal; 55.2% with CAKI-1 renal. The growth with A498 renal is 8.49% (active); in the test with CCRF-CEM leukemia, 70%; with MOLT-4 leukemia it was 63.8%; in the test on SR leukemia, 56.2%; in the test with RPMI-8226 leukemia, 36.8%; in the test on OVCAR-8 ovarian it was 66.7%. In addition, the growth in the test with OVCAR-5 ovarian was 109%; in the test with OVCAR-4 ovarian, 28.8%; in the test with SK-OV-3 ovarian, 73.1%; in the test on IGROV1 ovarian it was 77.5%; with OVCAR-3 ovarian, 54.5%; with HS 578T breast, 73%. Moreover, the growth in the test on NCI/ADR-RES ovarian is 69%.

Consider `CO/C(=C1/NC(=O)C(Cc2ccc(O)c(Br)c2)N(C)C(=O)C(C)NC(=O)CCC/C=C(\C)CCC(C)OC1=O)c1ccccc1` (stereo not given), for which the growth is -100% (active) with SK-MEL-2 melanoma; 6.56% (active) with SN12C renal; -84.9% (active) in the test with UO-31 renal; -83.2% (active) with TK-10 renal; -34.7% (active) in the test on ACHN renal; -63.7% (active) in the test on A498 renal. For the same compound, the growth in the test with CCRF-CEM leukemia is 0.832% (active); with MOLT-4 leukemia it was -12.2% (active); with SR leukemia it was -25.9% (active); in the test with RPMI-8226 leukemia, -57.4% (active); in the test with OVCAR-8 ovarian, -14.6% (active); in the test with OVCAR-5 ovarian, -2.82% (active). The growth in the test on OVCAR-4 ovarian was 0.0232% (active); with SK-OV-3 ovarian it was -42.2% (active); with IGROV1 ovarian, -80% (active); with OVCAR-3 ovarian, -67.5% (active); with HS 578T breast it was -34% (active); in the test on NCI/ADR-RES ovarian, -0.469% (active).
